Records with an inconclusive call do not appear. Values without a mark were called inactive. Activity calls are given as the source filed them. Calls follow the shape of the dose curve; as a rule, active = well fitted inhibition curve with a large enough effect; inconclusive = small, poorly fitted or top-dose-only effect; inactive = flat fitted curve, though single readings scatter.

A short description of test [1]: qHTS profiling for inhibitors of Plasmodium falciparum proliferation (AID 504749). Also: nearly all actives have a fitted effect of over 60% in size.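 As to activity, negative = inhibition: 0% = DMSO vehicle and full inhibition = artemisinin control.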 The following applies: P. falciparum in erythrocytes, SYBR Green DNA, 72 h. The procedure, abridged:
(§1)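 Three-day growth assay of blood-stage parasites in erythrocytes (0.3% parasitemia, 2.5% hematocrit) at 37 C, 5% CO2, quantified by SYBR Green DNA staining after overnight detergent lysis.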
Background: Quantitative high-throughput screening tests each substance at several concentrations.

The test system of another test is 3D7. The test is described as above. The following applies: P. falciparum in erythrocytes, SYBR Green DNA, 72 h; series mostly up to 28.7 µM. The procedure, abridged:
as §1

In another test the test system is 7G8. The test is described as above. The following applies: P. falciparum in erythrocytes, SYBR Green DNA, 72 h; series mostly up to 28.7 µM. The procedure, abridged:
as §1

Another test concerns AA1029. Described as above. The following applies: P. falciparum in erythrocytes, SYBR Green DNA, 72 h; series mostly up to 28.7 µM. The procedure, abridged: as §1
Another test deals with AS120. The description is as above. The following applies: P. falciparum in erythrocytes, SYBR Green DNA, 72 h; series mostly up to 28.7 µM. The procedure, abridged:
as §1

The next test relates to ATS189. The description is as above. The following applies: P. falciparum in erythrocytes, SYBR Green DNA, 72 h; series mostly up to 28.7 µM. The procedure, abridged:
as §1

A further test relates to ATS95. The description is as above. The following applies: P. falciparum in erythrocytes, SYBR Green DNA, 72 h; series mostly up to 28.7 µM. The gist of the method:
as §1

Where [2] appears, read: at 12.8 µM (top of the series), parasite line A.
[3] abbreviates: at 12.8 µM (top of the series), parasite line B.
Setting [4] is: at 28.7 µM (top of the series), parasite line A.
Where [5] appears, read: at 28.7 µM (top of the series), parasite line B.
Potency is read from the fitted curve at half-maximal effect.

Consider `CCCCOc1ccc(OCCCN2CCOCC2)cc1`, for which the activity, negative = inhibition in test [1] (setting [2]) was 9.41%; in test [1] (setting [3]), 8.45%. Also, the Potency entry with 3D7, in the test with 7G8, in the test on AA1029, in the test on AS120, with ATS189 and in the test with ATS95 was “inactive” each time.

For the compound `CN1CCC(=C2c3ccccc3Sc3ccccc32)CC1`, the Potency in test [1] (parasite line A) is 6.31 µM (active); in test [1] (parasite line B), 10 µM (active); in the test on 3D7, 8.91 µM (active); with 7G8 it was 5.01 µM (active); in the test with AA1029 it was 5.62 µM (active); in the test with AS120 it was 12.6 µM (active). The Potency in the test with ATS189 was 7.94 µM (active); in the test with ATS95, 11.2 µM (active).

With `C1CCc2nnnn2CC1`, the activity, negative = inhibition in test [1] (setting [4]) was 11.2%; in test [1] (setting [5]) it was 0.626%. For the same compound, the Potency result with 3D7, in the test with 7G8, in the test with AA1029, in the test with AS120, in the test on ATS189 and with ATS95 was “inactive” each time.

Regarding `CC1(C)CCC(NC(=O)[C@@H](N)CCC(=O)O)CC1`, the activity, negative = inhibition in test [1] (setting [4]) was 2.48%; in test [1] (setting [5]) it was 10.3%. For the same compound, the Potency entry in the test on 3D7, in the test with 7G8, in the test on AA1029, with AS120, in the test on ATS189 and with ATS95 was “inactive” in each case.

For the compound `CCCCCCC[N+](CC)(CC)CCCCc1ccc(Cl)cc1`, the Potency was 1.78 µM (active) in test [1] (parasite line A); 2.24 µM (active) in test [1] (parasite line B); 1.41 µM (active) with 3D7; 0.631 µM (active) with 7G8; 2 µM (active) with AA1029; 2.51 µM (active) with AS120. Further, the Potency with ATS189 was 2.82 µM (active); in the test on ATS95, 2.24 µM (active).

As to `CN1C2CCC1CC(OC(=O)c1c[nH]c3ccccc13)C2` (stereo not given), the activity, negative = inhibition in test [1] (setting [4]) is 9.99%; in test [1] (setting [5]), 3.24%. For the same compound, the Potency result in the test with 3D7, in the test on AA1029, in the test with AS120, with ATS189 and with ATS95 was “inactive” throughout. Besides, the Potency in the test with 7G8 is 10 µM (active).

Regarding `Cc1c(N(C)CS(=O)(=O)O)c(=O)n(-c2ccccc2)n1C`, the activity, negative = inhibition in test [1] (setting [2]) was 17.9%; in test [1] (setting [3]) it was 23.3%. Besides, the Potency result in the test with 3D7, in the test with 7G8, with AA1029, in the test on AS120, in the test with ATS189 and with ATS95 was “inactive” in each case.

Turning to `CC(C)(C)CC(C)(C)c1ccc(OCCOCC[N+](C)(C)Cc2ccccc2)cc1`, the Potency was 3.55 µM (active) in test [1] (parasite line A); 5.01 µM (active) in test [1] (parasite line B); 1.78 µM (active) in the test on 3D7; 1.58 µM (active) in the test with 7G8; 4.47 µM (active) in the test with AA1029; 5.01 µM (active) in the test with AS120. The Potency in the test on ATS189 was 7.08 µM (active); with ATS95, 3.98 µM (active).

Regarding `CCOC(=O)OC(C)OC1=C(C(=O)Nc2ccccn2)N(C)S(=O)(=O)c2ccccc21` (stereo not given), the figures for the activity, negative = inhibition in test [1] (setting [4]) and in test [1] (setting [5]) were 3.03% and 19.4%, respectively. Moreover, the Potency result with 3D7, with 7G8, in the test with AA1029, in the test with AS120, in the test with ATS189 and with ATS95 was “inactive” each time.

Take `Cc1c(F)c(N2CCNC(C)C2)cc2c1c(=O)c(C(=O)O)cn2C1CC1` (stereo not given): the activity, negative = inhibition in test [1] (setting [4]) is 8.42%; in test [1] (setting [5]), 6.98%. Also, the Potency result in the test on 3D7, with 7G8, in the test with AA1029, in the test with AS120, in the test with ATS189 and in the test with ATS95 was “inactive” throughout.

These data come from PubChem BioAssay (NCATS).
